Sampled rows, rich in hits. Any-hit rate of the full collection: about 2.8%.
Platelet DG rel = platelet dense granule release activity; human platelet-rich plasma, SFLLRN dense granule ATP release, luminescence; inhibition, %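 (compounds screened at 7.5 µM in platelet-rich plasma)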; actives 0.22% (n = 300,000); AID 1663;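 active = mean replicate score, as percent of positive control, at or above 50; inconclusive = mean below 50 but at least one replicate at or above 50; inactive = mean and every replicate below 50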
HSP90 inh = HSP90 refolding inhibition in rabbit reticulocyte lysate; luciferase refolding luminescence, 3 h; inhibition, % at 5.6 µM; actives 0.91% (n = 290,000); AID 1789;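 active = inhibition above the screen-wide mean plus 3 SD, computed separately per campaign, cut at about 16% in these data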;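 also: 0% = DMSO wells and 100% = 60 µM geldanamycin wells; inhibitors lower the luminescence because luciferase stays unfolded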
SENP6 block = SENP6 protease inhibition | Q9GZR1 | Recombinant SENP6 catalytic domain, aminoluciferin luminescence | inhibition, % at 10 µM | actives 1.8% (n = 330,000) | AID 2599;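 active = inhibition above about 50% at the single tested dose, limit read from the data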;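 also: plate controls were DMSO wells with enzyme for no effect and DMSO wells lacking enzyme for full effect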
SENP7 block = blocks the human protease SENP7 | Q9BQF6 | actives 1.5% (n = 330,000) | inhibition, % at 5 µM | recombinant SENP7, Z-RLRGG-aminoluciferin luminescence, 40 min;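 active = inhibition above about 50% at the single test dose, limit read from the data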;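 also: plate controls were DMSO with enzyme for no effect and no enzyme buffer wells for full effect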
SENP8 block-1 = blocks human SENP8 cleavage of Nedd8 substrate | recombinant SENP8, Nedd8 substrate fluorescence | inhibition, % at 20 µM | actives 0.64% (n = 360,000) | AID 602440; in the data active = inhibition mostly above about 40%, no sharp cut-off; inactive = mostly below about 27%
SENP8 block-2 = inhibitors of human SENP8 protease; purified SENP8, Z-RLRGG-aminoluciferin cleavage, luminescence; inhibition, % at 10 µM; actives 1.2% (n = 330,000); in the data active = inhibition above about 50%
HSP90 confirm = confirmation of HSP90 inhibitors; actives 64% (n = 2,300); inhibition, % at 5.9 µM; AID 1846; rabbit reticulocyte lysate, luciferase refolding luminescence, 3 h; shares compounds with HSP90 inh; in the data active = inhibition above about 18%;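 also: 0% = vehicle wells and 100% = reference inhibitor wells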
FLuc counter = counter-screen for HSP90 inhibitors: inhibitors of firefly luciferase; shares compounds with HSP90 inh; purified native firefly luciferase, luminescence; inhibition, % at 5.9 µM; actives 48% (n = 2,300); AID 1847;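 active = inhibition above the mean inhibition of all tested sample wells plus 3 SD, cut at about 10% in these data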;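 also: 0% = DMSO with luciferase and 100% = wells lacking luciferase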
Target sequence (P08659 whole entry, looked up): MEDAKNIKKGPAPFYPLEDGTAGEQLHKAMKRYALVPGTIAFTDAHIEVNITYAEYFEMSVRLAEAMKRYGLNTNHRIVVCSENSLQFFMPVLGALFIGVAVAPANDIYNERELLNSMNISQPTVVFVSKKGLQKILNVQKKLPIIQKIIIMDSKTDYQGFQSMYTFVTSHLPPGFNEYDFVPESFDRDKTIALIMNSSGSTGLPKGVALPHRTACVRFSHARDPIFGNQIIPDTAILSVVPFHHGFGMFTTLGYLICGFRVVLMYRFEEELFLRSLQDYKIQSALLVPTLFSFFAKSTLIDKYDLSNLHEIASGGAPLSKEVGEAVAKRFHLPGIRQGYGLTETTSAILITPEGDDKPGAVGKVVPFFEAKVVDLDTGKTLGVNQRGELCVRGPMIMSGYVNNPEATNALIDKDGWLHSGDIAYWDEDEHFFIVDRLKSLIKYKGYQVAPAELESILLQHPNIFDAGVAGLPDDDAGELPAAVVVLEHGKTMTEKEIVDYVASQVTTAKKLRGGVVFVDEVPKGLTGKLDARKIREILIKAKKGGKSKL
Starred values were filed as active, the others as inactive; i = inactive; ? = inconclusive; · = not tested or not shown.

SMILES	Platelet DG rel	HSP90 inh	SENP6 block	SENP7 block	SENP8 block-1	SENP8 block-2	HSP90 confirm	FLuc counter
O=C1CC(c2ccc3c(c2)OCO3)Sc2nc3ccccc3n21 (stereo unspecified)	-0.6	47.4*	-2.5	-10.9	-0.2	8.7	71.6*	69.4*
CC1Sc2ccc(S(=O)(=O)N3CCC(C(=O)NCc4ccccc4)CC3)cc2NC1=O (stereo unspecified)	10.1	-0.5	-5.9	-4.2	14.9	0.2	·	·
NNC(=O)CN1CCCc2ccccc21	2.9	24.8*	-4.8	-4.9	-19.4	-3.8	46.0*	39.3*
Fc1ccc(C2Nc3cccc4cccc(c34)N2)cc1	-2.4	0.9	14.5	-3.5	34.3	1.2	·	·
Cc1c(C(=O)N2CCOCC2)[nH]c2c1C(=O)CC(c1ccc(Cl)cc1)C2 (stereo unspecified)	-2.9	-1.5	0.3	2.2	21.6	3.3	·	·
Cc1cc(N2CCCCC2)n2ncc(-c3ccc(Cl)cc3)c2n1	-1.6	7.1	6.8	39.5	-329.1	8.8	·	·
O=c1cc(CCl)[nH]c2nc3ccccc3n12	6.1	1.2	-8.4	-4.7	-353.8	-11.9	·	·
NS(=O)(=O)c1cccc(NC(=O)CSc2nnc(NC3CC3)s2)c1	·	·	·	·	8.3	·	·	·
COc1ccc(OCc2cccc(C(=O)NN)c2)cc1	19.7	43.9*	21.0	6.4	9.0	6.6	54.1*	30.3*
COC(=O)c1ccc2nc(Nc3nc4ccc(F)cc4s3)sc2c1	2.9	83.2*	·	·	-443.1	·	89.6*	81.2*
CN(C)S(=O)(=O)c1cccc(C(=O)Nc2cc3c(cc2C(=O)O)OCCCO3)c1	3.7	-5.7	40.5	17.3	7.7	17.1	·	·
CCC1CCCCN1CCCNC(=O)c1ccc(CS(=O)(=O)c2ccccc2OC)o1 (stereo unspecified)	8.2	0.5	8.8	0.9	6.4	4.8	·	·
NNC(=O)CNC(c1ccccc1)c1cc(Br)ccc1N (stereo unspecified)	-2.5	58.4*	-9.5	-0.5	24.2	-8.4	-2.2	-5.0
CCN(CC)CCN(C(=O)c1ccc(Br)s1)c1nc2cc3c(cc2s1)OCCO3	-4.9	50.9*	-8.4	-3.8	24.0	-1.1	-3.1	-17.5
C=CCn1c(C)cc(C(=O)COC(=O)CNC(=O)c2ccccc2)c1C	-10.2	17.4*	-11.7	-7.0	17.8	-6.2	5.5	29.4*
Cc1c(C(=O)O)cccc1-c1ccc(/C=N/n2cnnc2)o1	5.5	18.3*	12.9	10.8	-91.5	-2.1	19.6*	7.6
CC1CCN(c2ccc(/C=N\Nc3nncn3N)cc2[N+](=O)[O-])CC1	·	60.1*	·	·	25.3	·	-4.3	-7.8
Cc1noc(NS(=O)(=O)c2ccc(N/C=C\C(=O)c3ccc(Br)cc3)cc2)c1C	-1.9	-2.2	-13.2	-11.4	-56.9	-12.5	·	·
CCN(CC(=O)NC(=O)NCc1ccccc1)Cc1ccccc1	-7.2	-5.6	-2.3	8.0	1.2	-0.2	·	·
c1ccc2oc(-c3ccc(Nc4nc(N5CCCC5)nc(N5CCOCC5)n4)cc3)nc2c1	-3.2	-2.3	-6.7	-4.0	·	-0.3	·	·
CN(C)c1ccc(/C=C2\SC(=O)N(CCc3nnc(N)s3)C2=O)cc1	-7.2	36.8*	34.3	14.5	-17.8	-1.6	84.8*	82.4*
S=c1[nH]nc(-c2ccc(Cl)cc2)n1Cc1ccccc1	-3.6	45.6*	4.5	4.7	-106.2	-5.5	-6.3	-7.6
CC(=O)c1cccc(NC(=O)c2cccc3c(-c4cccnc4)coc23)c1	·	·	·	·	11.4	·	·	·
Cn1c(CCC(=O)O)nc2cc(S(=O)(=O)N3CCCC3)ccc21	·	·	-9.0	6.3	-5.4	8.5	·	·
Cc1ccc(S(=O)(=O)/N=C2/C=C(Sc3ncn[nH]3)C(=O)c3ccccc32)c(C)c1	·	84.9*	·	·	·	·	44.3*	37.9*
SMILES	Platelet DG rel	HSP90 inh	SENP6 block	SENP7 block	SENP8 block-1	SENP8 block-2	HSP90 confirm	FLuc counter
COC(=O)[C@@]1(Cc2ccccc2)[C@H]2C(=O)N(C)C(=O)[C@H]2[C@H]2CN=C(SCc3ccc(Cl)cc3)N21	·	·	·	5.7	-1.7	·	·	·
Cc1ccc(S(=O)(=O)c2c(N)n(CCCN(C)C)c3nc4ccccc4nc23)cc1	3.7	0.3	-1.5	-6.8	-388.6	-2.5	·	·
Fc1cccc(F)c1/C=N/Nc1ccccn1	2.8	-1.2	36.1	26.1	13.3	22.6	·	·
COc1ccc(CNc2nc3ccccc3s2)cc1OC	1.3	-4.5	0.1	8.6	10.9	-12.2	·	·
Fc1cccc(/C=N/Nc2nc3ccccc3[nH]2)c1	5.7	3.9	-11.9	6.5	·	-13.6	·	·
CCC(=O)Nc1ccc(C(=O)NNC(=O)c2cccs2)cc1	7.5	-9.5	-11.4	5.9	9.8	3.3	·	·
CCc1ccc(/C=C2\SC(=S)N(CCCC(=O)Nc3ccccn3)C2=O)cc1	-1.6	27.9*	19.7	-3.6	37.4	-3.0	32.5*	-16.0
CN(C)c1ccc(CNc2ccc3c(c2)ncn3C(C)(C)C)cc1	7.5	4.2	19.4	-6.1	-100.0	1.3	·	·
C=CCNC(=O)c1cc2cc(Cl)ccc2nc1N	·	·	·	·	-386.9	·	·	·
CN(C)c1ccc(NC(=O)c2cnsn2)cc1	4.0	26.0*	-28.4	21.9	25.3	-2.1	48.0*	40.4*
O=C(Nc1ccc(-c2noc(-c3ccccc3F)n2)cc1)c1cccs1	2.8	-4.7	2.5	5.8	-139.3	-4.9	·	·
O=C(/C=C/Nc1ccc(S(=O)(=O)Nc2ncccn2)cc1)c1cccs1	-1.7	1.6	4.9	5.2	-453.3	-3.4	·	·
COc1ccc(C)cc1S(=O)(=O)N1CCCC(C(=O)NCc2ccccn2)C1 (stereo unspecified)	-5.8	-2.4	19.0	5.0	-80.8	5.5	·	·
CC(NC(=O)CNC(=O)C1CCCCC1)c1ccc(S(N)(=O)=O)cc1 (stereo unspecified)	-31.6	31.8*	-5.8	1.9	11.8	-10.1	-1.1	0.3
CCc1c(C)[nH]c(C(=O)OCc2ccccc2)c1C	-15.5	24.3*	·	·	4.8	·	-2.3	-13.1
Cc1cccc(OCCCC(=O)Nc2ccc(S(=O)(=O)Nc3ncccn3)cc2)c1C	7.9	25.1*	-0.5	13.8	-3.2	6.0	0.7	-5.3
Cc1ccc(/C=C/c2nnc(-c3ccc(C)cc3)o2)cc1	-8.4	32.0*	30.6	7.3	-283.5	6.9	0.2	-19.3
CCC(CO)Oc1cc(NCc2ccccc2)c2ncn(C(C)C)c2c1 (stereo unspecified)	·	·	-0.4	11.3	13.1	-1.2	·	·
Cc1ccc(NC(=S)NC(=O)C2CC2)c(C)c1	6.3	31.4*	-11.6	-9.8	6.8	-13.6	-10.1	-17.5

Bioassay records from PubChem.
